# Measured values published in PubChem BioAssay (EPA / NIEHS).
# Results filed as inconclusive are left out. The source made the active and inactive calls. Rule for the calls, unless noted: active = hit-call score of the fitted dose curve at least 0.9, where 1 is the maximum; inconclusive = response in the unintended direction; inactive = score below 0.9.
# Columns and labels:
# [1] = TOX21_p53_BLA_p2_viability: Viability Assessment in the Tox21 HCT-116 p53 Agonism Beta-lactamase Assay, Phase 2 (AID 2283591);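 note: compound exposure lasted 16 h at 37 °C; actives lower the ATP signal meaning cytotoxicity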
# Summary of the method: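 HCT116 p53-bla cells, 4000/well, dosed after 5 h plating (217-fold dilution of DMSO stocks) and incubated 16 h at 37C. Viability taken as cellular ATP by CellTiter-Glo luminescence after 30 min RT; signal loss marks cytotoxicity.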
# [2] = target: Cellular tumor antigen p53 (Homo sapiens) (UniProt P04637); test: TOX21_p53_BLA_p2_ratio: Tox21 HCT-116 p53 Agonism Beta-lactamase Assay, Ratio, Phase 2 (AID 2283592)
# Chain of Cellular tumor antigen p53 (Homo sapiens) (P04637 whole entry, looked up): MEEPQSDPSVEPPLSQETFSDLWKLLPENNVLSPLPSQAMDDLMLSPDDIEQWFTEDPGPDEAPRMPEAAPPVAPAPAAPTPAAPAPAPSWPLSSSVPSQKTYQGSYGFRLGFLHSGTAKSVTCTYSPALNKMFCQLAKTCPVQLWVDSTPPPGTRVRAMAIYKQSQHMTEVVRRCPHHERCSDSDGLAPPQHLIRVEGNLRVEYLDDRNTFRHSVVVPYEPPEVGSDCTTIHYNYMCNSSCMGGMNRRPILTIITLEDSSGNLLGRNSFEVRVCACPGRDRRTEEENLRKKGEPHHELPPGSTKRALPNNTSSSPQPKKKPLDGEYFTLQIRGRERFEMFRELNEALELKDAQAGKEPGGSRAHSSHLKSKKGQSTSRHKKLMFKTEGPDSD
# Summary of the method: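 DMSO-normalized, positive-direction endpoint derived from the 460 nm/530 nm FRET ratio in HCT116 p53 beta-lactamase reporter cells exposed 16 h at 37C and loaded with CCF4-AM for 2 h.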
# [3] = target: Cellular tumor antigen p53 (Homo sapiens) (UniProt P04637); test: TOX21_p53_BLA_p3_ratio: Tox21 HCT-116 p53 Agonism Beta-lactamase Assay, Ratio, Phase 3 (AID 2283596)
# Summary of the method: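 Cells were seeded at 4000/well, rested 5 h at 37C, then dosed with DMSO compound solutions (217-fold dilution) for 16 h. CCF4-AM substrate was loaded for 2 h at room temperature, and the 460/530 nm emission ratio was fitted for gain of signal versus DMSO.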
# [4] = target: Cellular tumor antigen p53 (Homo sapiens) (UniProt P04637); test: TOX21_p53_BLA_p5_ratio: Tox21 HCT-116 p53 Agonism Beta-lactamase Assay, Ratio, Phase 5 (AID 2283599)
# Summary of the method: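 HCT-116 p53-bla cells (4000/well) plated 5 h, dosed with compound (217-fold DMSO dilution) for 16 h at 37 C; CCF4-AM substrate 2 h at room temperature. Activity is the 460/530 nm emission ratio (405 nm excitation), fitted in gain-of-signal direction versus DMSO.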
# [5] = TOX21_p53_BLA_p5_viability: Viability Assessment in the Tox21 HCT-116 p53 Agonism Beta-lactamase Assay, Phase 5 (AID 2283600)
# Summary of the method: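 Here cell health was gauged by ATP levels in wells holding 4000 cells, each treated 16 h with DMSO-delivered compounds at 217-fold dilution; reduced luminescence marked toxicity.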
# [6] = target: Cellular tumor antigen p53 (Homo sapiens) (UniProt P04637); test: TOX21_p53_BLA_p4_ratio: Tox21 HCT-116 p53 Agonism Beta-lactamase Assay, Ratio, Phase 4 (AID 2283601)
# Summary of the method: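 HCT-116 p53 beta-lactamase reporter cells (4000/well) preincubated 5 h, then compound (217-fold dilution of DMSO stock) for 16 h at 37C. CCF4-AM substrate added 2 h at room temperature; 460/530 nm emission ratio fitted upward versus DMSO.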
# [7] = CCTE_Harrill_HTTr_Viability_MCF7: CCTE's 6-hour Cell Viability Assessment for the High-Throughput Transcriptomics (HTTr) Platform, in MCF-7 cells cultured in DMEM + 10% fetal bovine serum, Harrill Lab (AID 2284010; active = hit-call score of the fitted dose curve at least 0.9, where 1 is the maximum; inactive = score below 0.9)
# Summary of the method: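 Read-out is propidium iodide gain of signal by high-content imaging, reflecting membrane integrity loss. Measurements are taken 6 h after dosing, eight concentrations per chemical, with DMSO serving as baseline for bidirectional curve fitting.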
# [8] = CCTE_Harrill_HTTr_Apoptosis_MCF7: CCTE's 6-hour Apoptosis Assessment for the High-Throughput Transcriptomics (HTTr) Platform, in MCF-7 cells cultured in DMEM + 10% fetal bovine serum, Harrill Lab (AID 2284011; active = hit-call score of the fitted dose curve at least 0.9, where 1 is the maximum; inactive = score below 0.9)
# Summary of the method: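 Apoptosis in MCF-7 cells grown in DMEM with 10% fetal bovine serum was scored after a six hour exposure by high content imaging of caspase-3/7 activation (CellEvent Caspase 3/7 Green), with DMSO serving as negative control and baseline.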
# [9] = CCTE_Harrill_HTTr_CellCount_MCF7: CCTE's Cell Proliferation Assessment for the High-Throughput Transcriptomics (HTTr) Platform, Harrill Lab (AID 2284012);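 note: cells exposed to compound for six hours; intended direction is loss of nuclei count meaning fewer cells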
# Summary of the method: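 Cell count served as viability reporter: loss of Hoechst-stained nuclei, counted by high content imaging, marks decreased growth or survival. Exposure was 6 h in MCF-7 cells across eight concentrations, with DMSO as baseline.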
compound,measurement,setting,value
CC1=C(/C=C/C(C)=C/C=C/C(C)=C/C=C/C=C(C)/C=C/C=C(C)/C=C/C2=C(C)CCCC2(C)C)C(C)(C)CCC1,outcome,[1],inactive
same,outcome,[2],inactive
same,outcome,[3],inactive
same,outcome,[4],inactive
same,outcome,[5],inactive
same,outcome,[6],inactive
CC(=C(CCOP(=O)(O)O)SC(=O)c1ccccc1)N(C=O)Cc1cnc(C)nc1N,outcome,[1],inactive
same,outcome,[2],inactive
same,outcome,[3],inactive
same,outcome,[4],inactive
same,outcome,[6],inactive
NC(=O)N[C@@H](CCC(=O)O)C(=O)O,outcome,[1],inactive
same,outcome,[2],inactive
same,outcome,[3],inactive
same,outcome,[4],inactive
same,outcome,[6],inactive
C/C=C/c1ccc(OCC)c(O)c1,outcome,[1],inactive
same,outcome,[2],inactive
same,outcome,[3],inactive
same,outcome,[4],inactive
same,outcome,[5],inactive
same,outcome,[6],inactive
CC(C)OC(=O)Nc1ccc2nc(-c3cscn3)[nH]c2c1,outcome,[1],inactive
same,AC50,[2],1520 nM (active)
same,AC50,[3],2600 nM (active)
same,AC50,[4],2330 nM (active)
same,AC50,[6],1090 nM (active)
CCC(=O)OC,outcome,[1],inactive
same,AC50,[2],82700 nM (active)
same,outcome,[3],inactive
same,outcome,[4],inactive
same,outcome,[6],inactive
CC/C=C\C/C=C\C/C=C\C/C=C\C/C=C\C/C=C\CCC(=O)O,outcome,[1],inactive
same,outcome,[2],inactive
same,outcome,[3],inactive
same,outcome,[4],inactive
same,outcome,[6],inactive
N#Cc1c(N(CC(=O)O)CC(=O)O)sc(C(=O)O)c1CC(=O)O,outcome,[1],inactive
same,outcome,[2],inactive
same,outcome,[3],inactive
same,outcome,[4],inactive
same,outcome,[6],inactive
O=C(O)[C@H](CC(=O)N1C[C@H]2CCCC[C@H]2C1)Cc1ccccc1,outcome,[1],inactive
same,outcome,[2],inactive
same,outcome,[3],inactive
same,outcome,[4],inactive
same,outcome,[6],inactive
COC(=O)CCCCCCCCC(=O)OC,outcome,[1],inactive
same,outcome,[2],inactive
same,outcome,[3],inactive
same,outcome,[4],inactive
same,outcome,[6],inactive
C=CCSCC1Nc2cc(Cl)c(S(N)(=O)=O)cc2S(=O)(=O)N1 (stereo unspecified),outcome,[1],inactive
same,outcome,[2],inactive
same,outcome,[3],inactive
same,AC50,[4],0.059 nM (active)
same,outcome,[6],inactive
CC(C)(CO)[C@@H](O)C(=O)NCCC(=O)NCCSSCCNC(=O)CCNC(=O)[C@H](O)C(C)(C)CO,outcome,[1],inactive
same,outcome,[2],inactive
same,outcome,[3],inactive
same,outcome,[4],inactive
same,outcome,[6],inactive
CC1(C)[C@H](C(=O)O)N2C(=O)C[C@H]2S1(=O)=O,outcome,[1],inactive
same,outcome,[2],inactive
same,outcome,[3],inactive
same,outcome,[4],inactive
same,outcome,[6],inactive
CC12CCC(C1)C(C)(C)C2=O (stereo unspecified),outcome,[1],inactive
same,outcome,[2],inactive
same,outcome,[3],inactive
same,outcome,[4],inactive
same,outcome,[6],inactive
OCCCC1CCCCC1,outcome,[1],inactive
same,outcome,[2],inactive
same,outcome,[3],inactive
same,outcome,[4],inactive
same,outcome,[5],inactive
same,outcome,[7],inactive
same,outcome,[8],inactive
same,outcome,[9],inactive
C=CC(=O)OCCOC(=O)CCC(=O)O,outcome,[1],inactive
same,outcome,[2],inactive
same,outcome,[3],inactive
same,outcome,[4],inactive
same,outcome,[6],inactive
CC(C)(C)OCC1CO1 (stereo unspecified),outcome,[1],inactive
same,outcome,[2],inactive
same,outcome,[3],inactive
same,outcome,[4],inactive
same,outcome,[6],inactive
CC[N+](C)(C)Cc1ccccc1Br,outcome,[1],inactive
same,outcome,[2],inactive
same,outcome,[3],inactive
same,outcome,[4],inactive
same,outcome,[5],inactive
same,outcome,[6],inactive
CCN(CC)c1cccc(O)c1,outcome,[1],inactive
same,outcome,[2],inactive
same,outcome,[3],inactive
same,outcome,[4],inactive
same,outcome,[5],inactive
same,outcome,[6],inactive
O=C1c2ccccc2C(=O)C1c1ccc(Cl)cc1,outcome,[1],inactive
same,outcome,[2],inactive
same,outcome,[3],inactive
same,outcome,[5],inactive
CCN(Cc1ccncc1)C(=O)C(CO)c1ccccc1 (stereo unspecified),outcome,[1],inactive
same,outcome,[2],inactive
same,outcome,[3],inactive
same,outcome,[5],inactive
CC(=O)Nc1ccc(C(=O)O)cc1,outcome,[1],inactive
same,outcome,[2],inactive
same,outcome,[3],inactive
same,outcome,[5],inactive
same,outcome,[6],inactive
OC[C@@H](O)C(O)[C@H](O)CO,outcome,[1],inactive
same,outcome,[2],inactive
same,outcome,[3],inactive
same,outcome,[4],inactive
same,outcome,[6],inactive
ON=C1CCCC1,outcome,[1],inactive
same,outcome,[2],inactive
same,outcome,[3],inactive
same,outcome,[6],inactive
O=C(O)c1ccc[n+]([O-])c1,outcome,[1],inactive
same,outcome,[2],inactive
same,outcome,[3],inactive
same,outcome,[5],inactive
same,outcome,[6],inactive
Cc1cn([C@H]2C[C@H](F)[C@@H](CO)O2)c(=O)[nH]c1=O,outcome,[1],inactive
same,outcome,[2],inactive
same,outcome,[3],inactive
same,outcome,[5],inactive
same,outcome,[6],inactive
O=[N+]([O-])c1cccc(S(=O)(=O)NCCNS(=O)(=O)c2cccc([N+](=O)[O-])c2)c1,outcome,[1],inactive
same,outcome,[2],inactive
same,outcome,[3],inactive
same,outcome,[5],inactive
same,outcome,[6],inactive
Cc1ccc(S(=O)(=O)NC2CCCCC2)cc1,outcome,[1],inactive
same,outcome,[2],inactive
same,outcome,[3],inactive
same,outcome,[5],inactive
CCOC(=O)O[C@]1(C(=O)OCCl)CC[C@H]2[C@@H]3CCC4=CC(=O)C=C[C@]4(C)[C@H]3[C@@H](O)C[C@@]21C,outcome,[1],inactive
same,outcome,[2],inactive
same,outcome,[3],inactive
same,outcome,[6],inactive
Nc1ncnc(Nc2ccccc2)n1,outcome,[1],inactive
same,outcome,[2],inactive
same,outcome,[3],inactive
same,outcome,[6],inactive
